The text below walks through data of PubChem BioAssay (NCATS).

Assay [1] can be described thus: qHTS assay for measurement of the activity of small molecule inhibitors on Zika virus induced Caspase-3 activity in human iPSC derived neural progenitor cells (hNPCs) (AID 1224857). Also: % of control where 0% means no effect; nearly all actives have a fitted effect of over 65% in size. The conditions noted are these: hNPCs ZIKV-induced caspase-3/7, Caspase-Glo luminescence, 6 h; series mostly up to 45.7 µM. In short, it runs like this: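 hNPCs seeded 350 cells/well, cultured 16–20 h; compounds added 1 h before ZIKV (2 FFU/cell), 37 C 6 h. Caspase-Glo 3/7 luminescence after 30 min RT; % inhibition from induction scaled to uninfected (0%) and infected (100%) wells.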

The nature of assay [2]: qHTS assay for measurement of the activity of small molecule inhibitors on Zika virus induced Caspase-3 activity in human astrocytoma cells (AID 1224859).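 Also: plate controls were ZIKV-infected untreated cells for no effect and uninfected cells for full effect.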 The conditions noted are these: SNB-19 ZIKV-induced caspase-3/7, luminescence, 6 h; series mostly up to 45.7 µM. In short, it runs like this: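 Luminescence read-out (Caspase-Glo 3/7, 30 min RT) of caspase activity in SNB-19 cells infected 6 h with ZIKV, 2 FFU/cell, after 1 h compound pretreatment; % inhibition from induction normalised to uninfected (0%) and infected (100%) wells.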
(In general: qHTS replaces the single test concentration by a dilution series.)

Assay [3] is described as follows: qHTS Screen of the MIPE 4.0 Collection Against Ewings Sarcoma (TC71) (AID 1259253). Also: nearly all actives have a fitted effect of over 40% in size. Also: potency is read from the fitted curve at half-maximal effect.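 As to viability (% of DMSO): 100% = DMSO-treated cells and 0% = medium-only wells without cells.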 The conditions noted are these: TC71 Ewing sarcoma viability, CellTiter-Glo, 48 h; series mostly up to 45.8 µM. In short, it runs like this:
(§1)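 Log-phase cells in RPMI with 5% FBS attached for 4 h, then received compounds as a titration for 48 h at 37C, 5% CO2. Viability was read by CellTiter-Glo luminescence and normalized to DMSO and no-cell wells.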

The nature of assay [4]: qHTS Screen of the MIPE 4.0 Collection Against Ewings Sarcoma (EW8) (AID 1259255). Also: nearly all actives have a fitted effect of over 35% in size. Also: potency is read from the fitted curve at half-maximal effect.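 As to viability: 100% = DMSO-treated cells and 0% = medium-only wells without cells.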 The conditions noted are these: EW8 Ewing sarcoma viability, CellTiter-Glo, 48 h; series mostly up to 45.8 µM. The essentials: as §1
The nature of assay [5]: qHTS Screen of the MIPE 4.0 Collection Against Ewings Sarcoma (TC32) (AID 1259256). Also: nearly all actives have a fitted effect of over 45% in size. Also: potency is read from the fitted curve at half-maximal effect.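 As to viability (percent of control): 100% = DMSO-treated cells and 0% = medium-only wells without cells.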 The conditions noted are these: TC32 Ewing sarcoma viability, CellTiter-Glo, 48 h; series mostly up to 45.8 µM. In short, it runs like this:
as §1

A short description of assay [6]: Identifying Small Molecule Inhibitors of Pancreatic Cancer Stem Cells (A2780, Spheroid) (AID 1259357). Also: potency is read from the fitted curve at half-maximal effect.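 Also: spheroids pre-formed over 14 days in stem cell medium on hydrogel; compound exposure lasted 48 h before the ATP luminescence read.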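 As to viability (percent of control): 100% = DMSO treated cells and 0% = wells without cells.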 The conditions noted are these: Potency: A2780 spheroid viability; series mostly up to 46.1 µM. In short, it runs like this:
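Adherent (2D) versus sphere (3D) formats; spheres generated 14 d in SCM beforehand. Compound transferred by pin tool after 4 h, 48 h incubation, CellTiter-Glo endpoint.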

Assay [7] can be described thus: Identifying Small Molecule Inhibitors of Pancreatic Cancer Stem Cells (Panc1, Spheroid) (AID 1259359).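 Also: potency is read from the fitted curve at half-maximal effect; compound exposure lasted 48 h before reading.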 The conditions noted are these: Panc1 spheroid cancer stem cell viability; series mostly up to 46.1 µM. In short, it runs like this: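 Spheroids grown 14 days in stem cell media on nonadherent hydrogel before screening; cells attached 4 h, then compound exposure 48 h at 37C, 5% CO2. CellTiter-Glo luminescence normalized to DMSO (no inhibition) and no-cell wells (full inhibition).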

Assay [8] is described as follows: qHTS Screen of the MIPE 4.0 Collection Against Ewings Sarcoma (RDES) (AID 1259252). Also: nearly all actives have a fitted effect of over 35% in size. Also: potency is read from the fitted curve at half-maximal effect.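 As to viability (percent of control): 100% = DMSO-treated cells and 0% = medium-only wells without cells.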 The conditions noted are these: RD-ES Ewing sarcoma viability, CellTiter-Glo, 48 h; series mostly up to 45.8 µM. The essentials:
as §1

Assay [9] in a line: Identifying Small Molecule Inhibitors of Pancreatic Cancer Stem Cells (SN12C, Adherent) (AID 1259358).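 Also: cell survival measured after 48 h of compound exposure.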 Also: potency is read from the fitted curve at half-maximal effect. The conditions noted are these: viability/growth inhibition; series mostly up to 46.1 µM. In short, it runs like this:
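Spheroids grown 14 days in stem cell media on hydrogel-coated nonadherent plates; 2D lines seeded directly. Compounds added after 4 h attachment, 48 h at 37C, 5% CO2; CellTiter-Glo luminescence normalized to DMSO (no inhibition) and no-cell wells (full inhibition).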

Assay [10] is described as follows: qHTS assay to identify small molecule inhibitors of chordoma cells - UCH-1 (AID 1259355). Also: % is scaled to controls: 0 for no effect and ±100 for the full control effect; nearly all actives have a fitted effect of over 55% in size. The conditions noted are these: UCH-1 chordoma viability, CellTiter-Glo, 48 h, combination, with auranofin plus four topoisomerase inhibitors; series mostly up to 46.1 µM. In short, it runs like this: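 Screening used approved and investigational drugs in 15-point titration against 800 seeded cells per well. A fixed combination of auranofin with camptothecin, doxorubicin, rubitecan and topotecan followed compound addition, and growth was scored by CellTiter-Glo after 48hr.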

Values without a mark were called inactive. Inconclusive results are not listed. The source made the active and inactive calls. Calls follow the shape of the dose curve; as a rule, active = well fitted curve in the direction sought with a large enough effect; inconclusive = small, poorly fitted or top-dose-only effect, or another doubt; inactive = no such curve, though single readings can be large; an effect the other way counts as inactive or inconclusive.

With `Cc1cc(Nc2cc(NC(=O)c3c(Cl)cccc3Cl)ccn2)nc(N)n1`, the Potency entry in [1] and in assay [2] was “inactive” in each case. The Potency in assay [3] was 0.148 µM (active); in [4] it was 0.187 µM (active); in assay [5], 0.264 µM (active); in [6], 20.9 µM (active).

With `CCN1CCN(CC(=O)Nc2ccc(-c3cccc4c(=O)cc(N5CCOCC5)oc34)c3sc4ccccc4c23)CC1`, the Potency result in assay [1] and in [2] was “inactive” in each case. The Potency in assay [3] is 6.62 µM (active); in assay [4], 16.6 µM (active); in assay [5], 1.32 µM (active); in assay [7], 16.6 µM (active).

Regarding `CS(=O)(=O)c1ccc(-c2cnc(N)c(C(=O)Nc3ccccc3)n2)cc1`, the Potency entry in [1] and in [8] was “inactive” throughout. Besides, the Potency was 10.5 µM (active) in assay [3], 13.2 µM (active) in assay [4] and 4.18 µM (active) in assay [5].

For the compound `Fc1cc(-c2cccc3ncc(-c4cnn(C5CCNCC5)c4)nc23)cc(F)c1CN1CCOCC1`, the Potency result in assay [1] and in [2] was “inactive” each time. The Potency in [3] is 20.9 µM (active); in assay [4], 20.9 µM (active); in assay [5], 18.7 µM (active); in [9], 23.5 µM (active).

In the case of `C=C1C(=CC=C2CCCC3(C)[C@@H]([C@H](C)C=CC=CC(O)(CC)CC)CC[C@@H]23)C[C@@H](O)C[C@@H]1O` (some centres not stated), the Potency result in assay [1] and in assay [2] was “inactive” throughout. Besides, the Potency is 18.7 µM (active) in assay [3], 23.5 µM (active) in [4] and 20.9 µM (active) in assay [5].

Consider `Nc1ccc(S(=O)(=O)Nc2ncccn2)cc1`, for which the Potency entry in [1], in assay [2], in [3], in assay [4], in [5] and in assay [10] was “inactive” each time.

As to `Cc1cc(Nc2nc(N[C@@H](C)c3ccc(F)cc3)c(C#N)cc2F)n[nH]1`, the Potency result in assay [1] is “inactive”. Further, the Potency in assay [8] was 1.66 µM (active); in assay [3] it was 13.2 µM (active); in [4] it was 1.05 µM (active); in assay [5], 1.32 µM (active).

For the compound `O=C(c1cncc(Br)c1)N1CCC(N2CCCC2)CC1`, the Potency entry in [1], in assay [2], in [3], in [4] and in assay [5] was “inactive” throughout.

For the compound `O=C(C=Cc1c(C(=O)O)[nH]c2cc(Cl)cc(Cl)c12)Nc1ccccc1`, the Potency result in [1], in [2], in assay [3], in assay [4], in assay [5] and in assay [6] was “inactive” each time. Also, the Potency entry in assay [9] is “inactive”.

`CN(C)Cc1c(C(=O)NCCOc2ccc(C(=O)NO)cc2)oc2ccccc12`: the Potency result in assay [1] was “inactive”. The Potency in assay [8] is 1.05 µM (active); in [3], 0.935 µM (active); in assay [4], 1.05 µM (active); in assay [5] it was 0.833 µM (active).

On to `Cc1cc(Nc2cc(CN3CCOCC3)c3nc(C)c(Cc4ccc(Cl)cc4F)n3n2)n[nH]1`, for which, in assay [1], the Potency entry was “inactive”. The Potency in [8] is 16.6 µM (active); in assay [3], 14.8 µM (active); in [4], 3.32 µM (active); in assay [5], 3.72 µM (active).

Regarding `COc1cc2c(Oc3ccc(-c4cnc(Nc5ccc(F)cc5)n(C)c4=O)cc3F)ccnc2cc1OCCCN1CCOCC1`, the Potency entry in assay [1] and in [2] was “inactive” each time. Further, the Potency in assay [3] was 20.9 µM (active); in assay [4], 18.7 µM (active); in assay [5], 11.8 µM (active); in [9], 5.9 µM (active); in [7], 11.8 µM (active).

As for `CC=C1NC(=O)[C@H]2CSSCCC=C[C@H](CC(=O)N[C@H](C(C)C)C(=O)N2)OC(=O)[C@H](C(C)C)NC1=O`, the Potency result in assay [1] and in assay [2] was “inactive” each time. Besides, the Potency in [3] is 0.0209 µM (active); in assay [4], 0.0187 µM (active); in assay [5], 0.0148 µM (active); in assay [9], 0.0053 µM (active).

Turning to `Cn1cncc1[C@@](N)(c1ccc(Cl)cc1)c1ccc2c(c1)c(-c1cccc(Cl)c1)cc(=O)n2C`, the Potency result in assay [1] and in assay [2] was “inactive” each time. Besides, the Potency in assay [3] is 4.69 µM (active); in [4], 5.26 µM (active); in [5] it was 5.9 µM (active).

In the case of `CC[C@@H]1C(=O)N(C)c2cnc(Nc3ccc(C(=O)NC4CCC(N5CCN(CC6CC6)CC5)CC4)cc3OC)nc2N1C(C)C` (some centres not stated), the Potency entry in assay [1], in assay [2] and in [6] was “inactive” in each case. In addition, the Potency is 0.118 µM (active) in [3]; 0.0743 µM (active) in assay [4]; 0.0662 µM (active) in assay [5]; 1.32 µM (active) in assay [9]; 0.0093 µM (active) in assay [7].

`Nc1ccccc1NC(=O)c1ccc(CNC(=O)OCc2cccnc2)cc1`: the Potency entry in [1], in assay [2] and in [9] was “inactive” in each case. Further, the values for the Potency in assay [3], in assay [4] and in assay [5] were 2.35 µM (active), 2.35 µM (active) and 1.66 µM (active), respectively.

`COc1ccc(CC2c3cc(OC)c(OC)cc3CC[N+]2(C)CCC(=O)OCCCCCOC(=O)CC[N+]2(C)CCc3cc(OC)c(OC)cc3C2Cc2ccc(OC)c(OC)c2)cc1OC` (configuration not stated): the activity change, negative = inhibition in assay [1] is 18.4% [at 9.06 µM]. Further, the values for the viability (percent of control) in assay [8] and in [5] were 121% [at 5.15 µM] and 123% [at 5.15 µM], respectively. In addition, the viability (% of DMSO) in [3] is 110% [at 5.15 µM]. Besides, in assay [4], the viability (commonly a read-out of living cells in per cent, often relative to untreated cells) was 117% [at 5.15 µM].

In the case of `CCC(=C(c1ccccc1)c1ccc(OCCN(C)C)cc1)c1ccccc1`, the Potency result in assay [1] was “inactive”. Moreover, the Potency in [8] was 26.4 µM (active); in assay [3] it was 16.6 µM (active); in [4], 20.9 µM (active); in assay [5], 16.6 µM (active).

Consider `C[C@H]1C[C@@H]2[C@@H]([C@@H](O)C[C@@]3(C)[C@H]2CC[C@]3(O)C(=O)CO)[C@@]2(C)C=CC(=O)C=C12`, for which the Potency entry in assay [1], in [8], in [3], in assay [4] and in assay [5] was “inactive” each time.

Take `COc1ccc(OC)c(-c2nnc3ccc(-c4ccc(OC)c(O[C@@H]5CCOC5)c4)nn23)c1`: the Potency entry in assay [1] was “inactive”. The Potency in [8] was 16.6 µM (active); in [3], 16.6 µM (active); in [4], 11.8 µM (active); in assay [5], 16.6 µM (active); in [9], 20.9 µM (active).

For `COc1cccc2nc(-c3cccs3)nc(NN3C(=O)C=C(C)C3=O)c12`, the Potency result in assay [1] was “inactive”. Besides, the Potency is 2.96 µM (active) in [8]; 0.743 µM (active) in assay [3]; 0.469 µM (active) in assay [4]; 1.87 µM (active) in assay [5]; 0.662 µM (active) in assay [6].

Consider `O=C(O)Cn1nnc(-c2cc(N3CCC(Oc4cc(F)ccc4Br)CC3)no2)n1`, for which the Potency entry in assay [1], in assay [8], in assay [3], in assay [4] and in assay [5] was “inactive” throughout.

In the case of `COc1ccc(C(=O)CC2(O)C(=O)Nc3c(Cl)ccc(Cl)c32)cc1` (configuration not stated), in assay [1], the Potency entry is “inactive”. For the same compound, the Potency was 2.35 µM (active) in [8], 3.32 µM (active) in assay [3], 1.48 µM (active) in assay [4] and 1.66 µM (active) in assay [5].

`C[C@@H](Oc1cc(-c2cnn(C3CCNCC3)c2)cnc1N)c1c(Cl)ccc(F)c1Cl`: the Potency result in [1] is “inactive”. Moreover, the Potency in assay [8] was 16.6 µM (active); in [3], 14.8 µM (active); in assay [4], 10.5 µM (active); in assay [5] it was 4.18 µM (active); in assay [9], 18.7 µM (active).

As for `CC(C)(C)OC(=O)Nc1ccc(-c2cc(C(=O)NCCCCCCC(=O)NO)no2)cc1`, the Potency entry in assay [1] was “inactive”. For the same compound, the Potency in [8] was 2.09 µM (active); in [3], 2.96 µM (active); in assay [4], 1.32 µM (active); in [5] it was 1.66 µM (active); in [9], 26.4 µM (active).
